Experimental findings from PubChem BioAssay (NCI) are described below.

About 83,000 compounds went through this panel and 20% of them were active in at least one assay; those are over-represented in the sample as a whole.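 96-well plates, one dose, 48 hours. Percent growth reported; active if below 10.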 A number with no mark means an inactive call. Active and inactive are the calls of the source.

Holding throughout (experiment): NCI-60 one-dose screen, 48 h (100 = growth as untreated, 0 = no growth, -100 = all killed)
The subject of assay [1] is RPMI-8226 leukemia. To be noted: 10 µM.
Assay [2] relates to OVCAR-8 ovarian. To be noted: 10 µM unless noted.
In assay [3] the test system is OVCAR-5 ovarian. To be noted: 10 µM unless noted.
Assay [4] concerns OVCAR-4 ovarian. The conditions noted are these: 10 µM unless noted.
Assay [5] concerns SK-OV-3 ovarian. The conditions noted are these: 10 µM.
Assay [6] relates to IGROV1 ovarian. To be noted: 10 µM unless noted.
Assay [7] relates to OVCAR-3 ovarian. To be noted: 10 µM unless noted.
The test system of assay [8] is HS 578T breast. To be noted: 10 µM unless noted.
Assay [9] relates to NCI/ADR-RES ovarian. The conditions noted are these: 10 µM unless noted.
For assay [10], the system named is T-47D breast. To be noted: 10 µM.
Assay [11] relates to BT-549 breast. To be noted: 10 µM unless noted.
For assay [12], the system named is MDA-MB-435 melanoma. The conditions noted are these: 10 µM unless noted.
Assay [13] relates to SW-620 colon. The conditions noted are these: 10 µM unless noted.
In assay [14] the test system is MCF7 breast. To be noted: 10 µM unless noted.
In assay [15] the test system is HCT-116 colon. The conditions noted are these: 10 µM unless noted.
The subject of assay [16] is HCC-2998 colon. To be noted: 10 µM unless noted.
Assay [17] relates to KM12 colon. To be noted: 10 µM unless noted.
Assay [18] relates to SR leukemia. The conditions noted are these: 10 µM unless noted.

For the compound `O=C1/C(=C/c2ccc(Cl)cc2)N=C(c2ccccc2)N1CCc1cccs1`, the growth in assay [1] was 76.1%; in assay [2] it was 36.1%; in assay [3], 30.5%; in [4], 62.1%; in assay [5] it was 105%; in [6], 55.3%. In addition, the growth is 79.9% in assay [7]; 67.7% in assay [8]; 56.7% in [9]; 97.7% in [10]; 59.8% in assay [11]; 53.2% in assay [12]. The growth in assay [13] is 51.3%; in [14] it was 15.7%; in assay [15], 28.5%; in assay [16], 25.4%; in [17] it was 99.2%.
In the case of `c1ccc(-c2n(Cc3ccc4ccccc4c3)c3ccccc3[n+]2Cc2ccc3ccccc3c2)cc1`, the growth in assay [18] was -23.6% (active); in assay [2], -22.9% (active); in assay [4], -4.85% (active); in assay [6], -77.5% (active); in [7] it was -84.2% (active); in [8], -33.8% (active). Also, the growth was 46.4% in assay [9]; -28.2% (active) in [11]; -76.4% (active) in assay [12]; -48.5% (active) in [13]; -44.2% (active) in assay [14]; -79.3% (active) in [16]. In addition, the growth in assay [17] was -86.8% (active).
`O=[N+]([O-])c1cc2c(cc1Br)-c1ccccc1C2`: the growth is 80.7% in assay [1]; 97.3% in assay [2]; 124% in assay [3]; 48.5% in [4]; 90% in assay [5]; 87.1% in assay [6]. The growth in assay [7] is 102%; in assay [8], 94%; in assay [9], 81.6%; in [10], 14.9%; in assay [11], 76.8%; in assay [12] it was 94.7%. Besides, the growth in assay [13] was 83.6%; in assay [14] it was 3.07% (active); in assay [15] it was 84%; in [17], 58.5%.
Take `Cc1ccc2nc(NC(=O)CSC(=S)N3CCN(C)CC3)sc2c1`: the growth in [1] was 106%; in assay [2] it was 75.6%; in [3] it was 105%; in [4], 100%; in assay [5], 108%; in [6], 86.7%. Further, the growth in assay [7] was 120%; in [8], 114%; in assay [9], 89%; in assay [10], 105%; in assay [12], 101%; in assay [13], 106%. For the same compound, the growth in assay [14] was 93%; in [15] it was 97.2%; in assay [17] it was 111%.
As to `Cc1ccccc1-n1nnc(C(=O)Nc2nc(-c3ccccc3)c(-c3ccccc3)s2)c1C`, the growth in assay [18] is 69.5% [50 µM]; in [2] it was 67.9% [50 µM]; in assay [4], 58.1% [50 µM]; in assay [6], 89.9% [50 µM]; in assay [7] it was 79.8% [50 µM]; in assay [8], 46.7% [50 µM]. Moreover, the growth is 84.3% [50 µM] in assay [9]; 89.7% [50 µM] in assay [11]; 82.7% [50 µM] in assay [12]; 87.3% [50 µM] in assay [13]; 72.2% [50 µM] in assay [14]; 62.6% [50 µM] in [15]. For the same compound, the growth in assay [16] is 99.1% [50 µM].
Consider `COc1cccc(C2C3=C(COC3=O)N(CCO)c3cc4c(cc32)OCO4)c1` (stereo not given), for which the growth was 31.4% in assay [1]; 42.3% in assay [2]; 35.6% in assay [3]; 40.6% in [4]; 20.8% in assay [5]; 30.4% in assay [6]. Further, the growth in [7] was -64.9% (active); in assay [8], 2.25% (active); in assay [9], -16.2% (active); in [10], 49.1%; in assay [12], -40.1% (active); in [13], 22.4%. Besides, the growth in assay [15] was 8.72% (active); in [16], 5.59% (active); in assay [17] it was 14.3%.
As to `COc1ccc(C2OCC(C)(C)CO2)cc1OC`, the growth in [1] was 95.6%; in assay [2], 105%; in [3], 100%; in assay [4], 104%; in assay [5], 107%; in assay [6], 139%. Further, the growth in [7] is 117%; in [8], 109%; in assay [9], 108%; in assay [10], 97.3%; in assay [13], 106%; in assay [14], 104%. The growth was 109% in assay [15] and 102% in [16].
As for `O=C1/C(=C/c2ccc(Cl)cc2)CN(Cc2cn(CCCNc3ccnc4cc(Cl)ccc34)nn2)C/C1=C\c1ccc(Cl)cc1`, the growth in [1] was -49.3% (active); in assay [2], -42.3% (active); in [3], -74.1% (active); in assay [4] it was -9.71% (active); in assay [5], -48.5% (active); in assay [6] it was -0.666% (active). Further, the growth is -90.4% (active) in assay [7]; 9.27% (active) in [8]; 2.36% (active) in [9]; -10.8% (active) in assay [10]; -86.7% (active) in [12]; -75.6% (active) in [13]. Also, the growth in assay [14] is -97.9% (active); in assay [15], -64.4% (active); in assay [16], -88% (active); in [17], -75.1% (active).
For `C[C@@H](Oc1cc(-c2cnn(C3CC4(CNC4)C3)c2)cnc1N)c1c(Cl)ccc(F)c1Cl`, the growth in assay [1] was 27.7%; in assay [2], 48.9%; in assay [3], 38.1%; in assay [4] it was 48.2%; in assay [5] it was 66.3%; in [6], 64.2%. Also, the growth is 63.2% in assay [7]; 91.3% in assay [9]; 43.3% in assay [10]; 80.3% in [11]; 41% in assay [12]; 23.8% in assay [13]. The growth in assay [14] was 9.06% (active); in assay [15], 16.7%; in [16], 57.1%; in assay [17] it was -18.5% (active).
On to `CC(C)(C)[Si](C)(C)OC1[C@@H](O[Si](C)(C)C(C)(C)C)[C@@H](CNC(=O)NC(=O)C(F)(F)F)O[C@H]1n1cnc2c(NC(=O)Nc3ccccc3)ncnc21` (stereo not given in full), for which the growth in assay [1] was 4.89% (active); in [2] it was 82%; in [3] it was 88.8%; in assay [4], 78.4%; in assay [5], 89.7%; in assay [6], 71.2%. Moreover, the growth is -54.1% (active) in assay [7]; 49.5% in [8]; 85.5% in [9]; 85.5% in assay [10]; 96% in [11]; -4.83% (active) in assay [12]. Besides, the growth in assay [13] is 71.2%; in assay [14], 48.3%; in assay [15] it was 57.2%; in assay [16] it was 79.3%; in assay [17] it was 24%.
With `O=C(CCc1nnc2sc(/C=C\c3ccccc3)nn12)c1nc2ccccc2[nH]1`, the growth in [1] was 72%; in assay [2] it was 92.7%; in assay [5], 97.2%; in [6] it was 96%; in assay [7] it was 115%; in [8], 83.1%. The growth was 89.5% in assay [9]; 61.1% in assay [10]; 93.1% in [11]; 83.8% in assay [12]; 118% in assay [13]; 77.3% in assay [14]. Further, the growth in [15] is 59.7%; in assay [16], 95.8%; in assay [17] it was 92.5%.
With `C1CCC([PH+](C2CCCCC2)C2CCCCC2[PH+](C2CCCCC2)C2CCCCC2)CC1.[Au].[CH-]1CCCCC1CC1CCCC[N-]1` (stereo not given), the growth was 37.5% in assay [4], 18.3% in assay [8] and 30.9% in assay [9].
